# Only some compounds are listed: those with a hit (about 4.7% of all), similar ones and a draw of the others.
# TRHR agonist: activates the human TRH receptor; P34981; TRHR cells, calcium flux fluo-8, FDSS agonist mode; activation, % at 2 µM; 360,000 tested, 0.18% active; also: 0% is about no effect
# Target sequence (P34981 whole entry, looked up): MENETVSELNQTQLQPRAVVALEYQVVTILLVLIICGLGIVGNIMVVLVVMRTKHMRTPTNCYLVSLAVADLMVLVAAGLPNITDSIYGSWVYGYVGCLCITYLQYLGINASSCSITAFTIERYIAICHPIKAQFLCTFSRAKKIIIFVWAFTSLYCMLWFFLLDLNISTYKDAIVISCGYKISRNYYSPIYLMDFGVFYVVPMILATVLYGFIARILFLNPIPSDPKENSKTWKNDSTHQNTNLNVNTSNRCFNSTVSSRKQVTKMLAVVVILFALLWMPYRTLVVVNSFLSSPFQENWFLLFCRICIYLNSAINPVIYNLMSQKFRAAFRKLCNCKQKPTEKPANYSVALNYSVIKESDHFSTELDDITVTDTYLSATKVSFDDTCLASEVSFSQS
#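 TRHR-expressing cells, plated overnight in medium with 10% serum, were loaded with fluo-8 calcium dye at room temperature. After a 10 s baseline, library compound was pin-added and calcium release was recorded kinetically (ex 480/em 530) as agonist response.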
# D1 antag: human D1 dopamine receptor antagonism; 360,000 tested, 3.2% active; P21728; activity change, negative = inhibition, % at 10 µM; HEK293 TREx D1 cells, calcium flux, dopamine EC80; hits give low values; in the data active = activity change below about -30%; also: % is scaled to controls: 0 for no effect and ±100 for the full control effect
#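 After overnight tetracycline induction at 30 C, force-coupled D1 HEK293 cells took up a no-wash calcium dye at room temperature. Compounds were added and monitored 180 s, and the response to EC80 dopamine was then recorded.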
# TRHR PAM: TRH receptor (human) allosteric enhancement. TRHR cells, fluo-8 calcium fluorescence, EC20 TRH enhancement. enhancement, % at 2 µM. 360,000 tested, 0.66% active; in the data active = enhancement above about 30%; also: 0% is about no effect
#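 Enhancer read-out: after compound pinning and an initial kinetic agonist-mode read, an EC20 of TRH (10 nM final) was injected and fluo-8 calcium signal (Ex 480/Em 530) followed at 1 s/cycle for 100 cycles in TRHR-expressing cells.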
# D1 PAM: potentiators of human D1 dopamine receptor. HEK293 TREx D1 cells, calcium flux, dopamine EC20 potentiation. potentiation, % at 10 µM. 360,000 tested, 0.036% active. AID 504651; in the data active = potentiation above about 30%; also: 0% is about no effect
# D1 agonist: agonists of human D1 dopamine receptor. HEK293 T-REx D1 cells, calcium flux, agonist mode. activation, % at 2 µM. 360,000 tested, 1% active. P21728; also: 0% is about no effect
#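 Inducible HEK293 T-REx D1 cells, force-coupled to calcium signalling, were plated at 4000 cells/well with tetracycline and held overnight at 30 C. After no-wash calcium dye loading, compound-evoked calcium rise over 180 s flagged agonists.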
# * = called active by the depositor; . = no result shown; ! = repeats disagree. Rule as the data show it, unless noted: active = activation above about 30%; inactive = the rest.
SMILES,TRHR agonist,D1 antag,TRHR PAM,D1 PAM,D1 agonist
Cn1c(=O)c2c(nc(NCc3ccc4c(c3)OCO4)n2Cc2ccccc2Cl)n(C)c1=O,-1,-81*,-1,0,1
CC(C)(NC(=O)c1cc(Cl)c2ccccc2c1O)C(=O)O,0,-30*,7,0,0
Cc1cc2cc(CNS(=O)(=O)c3ccc4ccccc4c3)ccc2n1C,0,1,1,-3,-2
N#CC1(NC(=O)CSc2nnc(Nc3ccccc3F)s2)CCCC1,0,6,0,.,5
CC(C)(C)C(=O)/C=c1\s/c(=C\c2ccc(-c3ccc([N+](=O)[O-])cc3)o2)c(=O)n1CC(=O)NC(N)=O,215*,8,-28,-11,894*
C=CCn1c(COc2ccccc2F)nnc1SCC(=O)Nc1cc2oc3ccccc3c2cc1OC,0,17,3,-3,3
CCN(c1ccccc1)S(=O)(=O)c1ccc(C(=O)N(CCN(C)C)c2nc3c(F)cc(F)cc3s2)cc1,0,-17,2,-9,3
Cc1nn2c(C)c(C(=O)N3CCN(c4ccccc4)CC3)cnc2c1-c1ccccc1,-1,-3,-4,0,1
Nc1nc(-c2ccc(Cl)cc2)nc(-c2ccc(Cl)cc2)n1,0,-35*,-2,-3,1
O=C(Nc1ccc(C(=O)NCCCN2CCCCC2)cc1)C1=CSCCO1,1,13,-5,-3,2
Cc1ccc(OCCCn2ccnc2)c(Br)c1,0,-68*,7,-7,5
CCCCNc1ccc2c3c(cccc13)C(=O)N(CCCC)C2=O,286*,-71*,-14,4,700*
Cc1ccnc(NC(=O)c2cc(S(=O)(=O)NCc3ccccc3)ccc2C)c1,0,0,0,.,3
O=C(O)CC1NC(=O)N(c2ccccc2)C1=O (stereo not given),1,2,-12,-5,1
Cc1cc(C)cc(OCCn2ccnc2)c1,0,29,35*,-2,2
CCOC(=O)Cn1nc(C)n(-c2ccc(Br)cc2)c1=O,0,-48*,4,14,2
CC1(C)Cc2cccc(OCC(=O)NCc3ccccc3F)c2O1,0,-35*,-1,0,3
CCN(CC)CCn1c(=S)[nH]c2cc(C(=O)NCc3ccccc3Cl)ccc2c1=O,-1,-17,-4,-5,1
CCOC(=O)c1sc(NC(=O)/C=C/c2cnn(CC)c2C)c(C(=O)OCC)c1C,0,-60*,6,-4,7
CN(C)c1ccc(C(=S)N2CCN(c3ccc([N+](=O)[O-])cc3)CC2)cc1,0,-32*,1,-4,1
O=C(CNC1CCCCC1)Nc1ccc(S(=O)(=O)N2CCCCC2)cc1,-1,3,-5,43*,153*
COc1cccc(NC(=O)Nc2ccc(CC(=O)O)cc2)c1,0,2,7,-1,1
O=C(Nc1cccc(C(F)(F)F)c1)n1cc(-c2ccccn2)c(N2CCOCC2)n1,-1,-47*,5,-7,24
O=C(Cc1ncc(C(F)(F)F)cc1Cl)NNc1cccc(F)n1,0,8,-2,-6,2
Cc1cc2cc(CNC(=O)c3cccc([N+](=O)[O-])c3)ccc2n1C,0,-29,0,-3,-1
SMILES,TRHR agonist,D1 antag,TRHR PAM,D1 PAM,D1 agonist
Cc1cc([N+](=O)[O-])cc(C)c1OCC(=O)N/N=C/c1ccc(OC(=O)c2ccccc2Br)cc1,0,-33*,-7,-4,4
O=C(NCc1ccccc1)c1ccc2c(c1)N(Cc1ccccc1F)C(=O)c1ccccc1S2=O (stereo not given),0,-1,0,-4,2
COc1ccccc1Cc1nc2ccccc2nc1SCC(=O)NCc1ccc(F)cc1,0,0,0,2,1
CC(=O)c1cc(-c2ccc(F)cc2)n(CCC(=O)NCc2ccc(C)cc2)c1C,-1,2,-1,-2,0
O=C(Nc1cccc(Cl)c1Cl)c1cc(S(=O)(=O)N2CCC3(CC2)OCCO3)ccc1F,0,-4,-10,1,-1
Cc1cc(N2CCN(C)CC2)nc2ccc(NC(=O)c3ccccc3F)cc12,0,-42*!,10,-4,0
COc1ccccc1Oc1nnnn1-c1ccc(C(N)=O)cc1,0,-11,-1,3,1
Cc1cccc(C2C=C(c3ccc(F)cc3)Nc3nc4ccccc4n32)c1 (stereo not given),2,-1,1,2,9
CN(C)C=Nc1c(Br)cc(Br)c2nonc12,141*,-74*,11,6,415*
COc1ccccc1-n1cnc2cc(NS(=O)(=O)c3ccc(Br)cc3)ccc21,0,-39*,-25,-9,3

# Assay outcomes: PubChem, National Center for Advancing Translational Sciences (NCATS)
